The structures appear in SMILES notation. For some assays here: Measured potencies and affinities stand elsewhere.

Common to all, as to set-up: scale not given: direction of the effect not stated beside the values
The target of test [1] is AMP-activated protein kinase, AMPK (Homo sapiens) (UniProt P54646+O43741+P54619+Q9UGJ0+Q9Y478+Q13131+Q9UGI9). The test is described as follows: AMP-dependent Kinase enzyme assay. An in vitro enzyme assay that detects ADP turnover that is directly proportional to AMPK activity. This uses naive AMPK that is activated during the assay with MK-8722. Type of test: functional. The following applies: 30 µM.

Test [2] addresses Protein translocase subunit SecA (Escherichia coli (strain K12)) (UniProt P10408). The test is described as follows: Assay to Identify E. coli SecA ATPase Inhibitors. The following applies: 30 µM. Type of test: functional.
In test [3] the target is T1, Ubiquitin-activating enzyme e1, putative (Leishmania donovani (strain BPK282A1)) (UniProt E9BSI1).
T1 sequence (whole entry): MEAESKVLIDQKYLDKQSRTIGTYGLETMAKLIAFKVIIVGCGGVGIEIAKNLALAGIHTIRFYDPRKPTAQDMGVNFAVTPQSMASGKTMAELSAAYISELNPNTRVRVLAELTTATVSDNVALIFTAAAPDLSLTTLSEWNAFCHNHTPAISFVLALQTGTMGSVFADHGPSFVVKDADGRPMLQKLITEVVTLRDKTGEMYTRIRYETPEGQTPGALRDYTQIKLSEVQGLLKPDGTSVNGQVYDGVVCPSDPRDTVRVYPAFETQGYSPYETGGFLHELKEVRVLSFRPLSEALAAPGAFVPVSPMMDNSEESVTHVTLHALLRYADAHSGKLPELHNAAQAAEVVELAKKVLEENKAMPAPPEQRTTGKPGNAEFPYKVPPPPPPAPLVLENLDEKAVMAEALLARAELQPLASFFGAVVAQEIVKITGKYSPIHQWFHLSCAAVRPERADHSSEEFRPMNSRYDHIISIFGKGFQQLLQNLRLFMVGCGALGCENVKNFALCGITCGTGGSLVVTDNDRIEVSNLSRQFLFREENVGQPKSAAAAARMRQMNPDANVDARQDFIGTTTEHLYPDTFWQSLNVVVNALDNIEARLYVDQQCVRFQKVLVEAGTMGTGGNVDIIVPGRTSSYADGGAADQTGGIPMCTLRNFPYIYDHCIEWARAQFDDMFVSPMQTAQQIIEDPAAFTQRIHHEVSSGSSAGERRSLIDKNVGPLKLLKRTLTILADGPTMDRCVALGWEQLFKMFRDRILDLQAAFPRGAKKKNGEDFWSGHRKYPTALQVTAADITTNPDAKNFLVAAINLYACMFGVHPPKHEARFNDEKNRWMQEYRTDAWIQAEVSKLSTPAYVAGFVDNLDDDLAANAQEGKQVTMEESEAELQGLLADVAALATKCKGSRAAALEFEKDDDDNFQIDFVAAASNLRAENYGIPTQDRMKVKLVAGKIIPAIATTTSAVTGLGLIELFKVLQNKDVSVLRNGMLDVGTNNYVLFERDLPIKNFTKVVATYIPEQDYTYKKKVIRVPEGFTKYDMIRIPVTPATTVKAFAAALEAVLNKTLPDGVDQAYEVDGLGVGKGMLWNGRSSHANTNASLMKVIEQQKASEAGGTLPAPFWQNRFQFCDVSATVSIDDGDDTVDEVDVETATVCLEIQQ
The test is described as follows: Leishmania donovani Ubiquitin Activating Enzyme (LdE1). The class given is functional. The following applies: 30 µM.

In test [4] the target is Sialic acid-binding Ig-like lectin 9 (Homo sapiens) (UniProt Q9Y336). The test is described as follows: Hs-Siglec9 ALPHAscreen SOP 20170721. The conditions noted are these: 10 µM. On the technique in general: In Alpha technology, singlet oxygen from a donor bead excites a nearby acceptor bead.
Another test deals with Trypanosoma cruzi. The test is described as follows: Trypanosoma cruzi phosphomannomutase and mannose-1-phosphate guanylyltransferase assay. Type of test: functional. The conditions noted are these: 10 µM.
Test [5] concerns the target T2, Arginase-2, mitochondrial (Homo sapiens) (UniProt P78540).
T2 sequence (whole entry): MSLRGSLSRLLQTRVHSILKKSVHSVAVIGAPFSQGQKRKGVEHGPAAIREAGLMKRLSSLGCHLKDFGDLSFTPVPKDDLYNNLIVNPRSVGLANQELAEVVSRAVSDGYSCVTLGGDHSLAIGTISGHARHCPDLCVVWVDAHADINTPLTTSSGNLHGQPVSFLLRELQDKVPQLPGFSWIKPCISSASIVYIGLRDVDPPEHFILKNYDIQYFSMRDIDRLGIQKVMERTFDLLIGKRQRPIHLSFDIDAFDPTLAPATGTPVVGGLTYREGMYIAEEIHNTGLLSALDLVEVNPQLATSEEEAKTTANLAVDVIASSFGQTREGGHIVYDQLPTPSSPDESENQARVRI
The test is described as follows: in vitro enzyme assay to detect the production of urea directly proportional to the activity of Arginase II. Further: in the data most compounds retested in dose-response had high values. Type of test: functional. The conditions noted are these: 33.3 µM.

The target in test [6] is T3, Proteasome subunit beta (Trypanosoma cruzi) (UniProt O96673).
T3 sequence (whole entry): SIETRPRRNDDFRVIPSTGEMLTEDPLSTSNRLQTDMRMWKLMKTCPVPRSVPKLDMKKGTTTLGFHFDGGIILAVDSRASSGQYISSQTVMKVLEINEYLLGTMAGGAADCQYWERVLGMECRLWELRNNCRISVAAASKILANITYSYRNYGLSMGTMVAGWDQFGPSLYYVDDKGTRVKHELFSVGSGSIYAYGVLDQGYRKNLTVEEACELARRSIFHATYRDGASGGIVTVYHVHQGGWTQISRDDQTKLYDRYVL
The test is described as follows: Trypanosoma cruzi proteasome chymotrypsin-like activity (TcProtChymo) assay. Further: in the data most compounds retested in dose-response had high values. The following applies: 9.37 µM. The class given is functional.

A further test is filed under the species Homo sapiens. Put plainly: To identify inhibition of the IFN signalling (Jak-Stat) pathway via expression of an eGFP reporter gene under the control of an IFN-stimulated response element (ISRE) containing MxA promoter. Type of test: functional. The conditions noted are these: 30 µM. On the technique in general: Reporter assays use an easily measured gene product as a stand-in for the process of interest.

Test [7] concerns the target T4, Tyrosyl-tRNA synthetase, putative (Trypanosoma cruzi (strain CL Brener)) (UniProt Q4DSP6).
T4 sequence (whole entry): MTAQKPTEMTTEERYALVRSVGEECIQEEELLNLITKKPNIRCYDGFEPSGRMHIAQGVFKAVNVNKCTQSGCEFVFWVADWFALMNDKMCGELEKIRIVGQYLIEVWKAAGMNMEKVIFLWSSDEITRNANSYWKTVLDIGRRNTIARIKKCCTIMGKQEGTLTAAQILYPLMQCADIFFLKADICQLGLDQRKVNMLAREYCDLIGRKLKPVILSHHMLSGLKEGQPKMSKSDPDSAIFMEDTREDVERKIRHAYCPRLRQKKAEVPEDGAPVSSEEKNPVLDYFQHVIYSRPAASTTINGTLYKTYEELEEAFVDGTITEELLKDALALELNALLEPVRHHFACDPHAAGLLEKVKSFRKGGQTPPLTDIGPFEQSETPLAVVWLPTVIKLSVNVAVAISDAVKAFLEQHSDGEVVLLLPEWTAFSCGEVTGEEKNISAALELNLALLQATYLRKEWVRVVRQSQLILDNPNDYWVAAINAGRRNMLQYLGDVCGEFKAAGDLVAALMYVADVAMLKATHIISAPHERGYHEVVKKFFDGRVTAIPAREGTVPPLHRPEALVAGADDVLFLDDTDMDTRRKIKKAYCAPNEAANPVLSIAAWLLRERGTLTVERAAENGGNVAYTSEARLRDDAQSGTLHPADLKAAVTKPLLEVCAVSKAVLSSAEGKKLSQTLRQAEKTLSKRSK
Put plainly: Trypanosoma cruzi tyrosyl tRNA synthetase (TcYRS) _High Tyrosine SOP. Further: in the data most compounds retested in dose-response had high values. The following applies: 30 µM. The class given is functional.

The target in test [8] is T4, Tyrosyl-tRNA synthetase, putative (Trypanosoma cruzi (strain CL Brener)). The test is described as follows: Trypanosoma cruzi tyrosyl tRNA synthetase (TcYRS) SOP. The conditions noted are these: 30 µM. The class given is functional.
Test [9] concerns the target Chromo domain-containing protein 1 (Saccharomyces cerevisiae (strain ATCC 204508 / S288c) (Baker's yeast)) (UniProt P32657). The test is described as follows: ScCHD-1 Enzyme Inhibition Assay. Further: in the data most compounds retested in dose-response had high values. The following applies: 30 µM. The class given is functional.

Sequence of Protein translocase subunit SecA (Escherichia coli (strain K12)) (P10408 whole entry): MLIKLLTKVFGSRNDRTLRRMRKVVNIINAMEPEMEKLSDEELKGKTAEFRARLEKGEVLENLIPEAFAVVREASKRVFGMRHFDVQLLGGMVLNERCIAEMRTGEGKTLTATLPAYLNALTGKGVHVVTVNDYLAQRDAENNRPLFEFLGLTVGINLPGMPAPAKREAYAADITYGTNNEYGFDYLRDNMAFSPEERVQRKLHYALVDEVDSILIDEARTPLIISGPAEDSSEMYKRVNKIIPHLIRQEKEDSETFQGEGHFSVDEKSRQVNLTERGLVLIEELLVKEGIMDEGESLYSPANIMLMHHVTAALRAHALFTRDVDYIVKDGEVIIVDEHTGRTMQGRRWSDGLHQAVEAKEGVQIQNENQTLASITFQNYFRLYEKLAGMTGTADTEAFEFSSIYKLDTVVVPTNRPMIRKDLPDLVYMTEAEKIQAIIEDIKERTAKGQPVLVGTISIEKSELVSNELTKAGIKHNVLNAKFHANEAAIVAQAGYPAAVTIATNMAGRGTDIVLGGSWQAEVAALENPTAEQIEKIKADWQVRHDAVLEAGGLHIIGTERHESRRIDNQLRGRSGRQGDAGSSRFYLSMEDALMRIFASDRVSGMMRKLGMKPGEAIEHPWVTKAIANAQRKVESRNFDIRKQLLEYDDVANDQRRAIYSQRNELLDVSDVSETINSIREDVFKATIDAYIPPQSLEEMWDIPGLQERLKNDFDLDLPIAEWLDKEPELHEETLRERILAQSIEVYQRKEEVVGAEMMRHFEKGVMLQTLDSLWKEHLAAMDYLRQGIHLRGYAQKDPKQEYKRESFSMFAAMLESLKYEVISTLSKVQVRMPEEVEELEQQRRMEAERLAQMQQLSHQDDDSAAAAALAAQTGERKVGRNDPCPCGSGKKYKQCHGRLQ
Sequence of Chromo domain-containing protein 1 (Saccharomyces cerevisiae (strain ATCC 204508 / S288c) (Baker's yeast)) (P32657 whole entry, the tested form may be a part): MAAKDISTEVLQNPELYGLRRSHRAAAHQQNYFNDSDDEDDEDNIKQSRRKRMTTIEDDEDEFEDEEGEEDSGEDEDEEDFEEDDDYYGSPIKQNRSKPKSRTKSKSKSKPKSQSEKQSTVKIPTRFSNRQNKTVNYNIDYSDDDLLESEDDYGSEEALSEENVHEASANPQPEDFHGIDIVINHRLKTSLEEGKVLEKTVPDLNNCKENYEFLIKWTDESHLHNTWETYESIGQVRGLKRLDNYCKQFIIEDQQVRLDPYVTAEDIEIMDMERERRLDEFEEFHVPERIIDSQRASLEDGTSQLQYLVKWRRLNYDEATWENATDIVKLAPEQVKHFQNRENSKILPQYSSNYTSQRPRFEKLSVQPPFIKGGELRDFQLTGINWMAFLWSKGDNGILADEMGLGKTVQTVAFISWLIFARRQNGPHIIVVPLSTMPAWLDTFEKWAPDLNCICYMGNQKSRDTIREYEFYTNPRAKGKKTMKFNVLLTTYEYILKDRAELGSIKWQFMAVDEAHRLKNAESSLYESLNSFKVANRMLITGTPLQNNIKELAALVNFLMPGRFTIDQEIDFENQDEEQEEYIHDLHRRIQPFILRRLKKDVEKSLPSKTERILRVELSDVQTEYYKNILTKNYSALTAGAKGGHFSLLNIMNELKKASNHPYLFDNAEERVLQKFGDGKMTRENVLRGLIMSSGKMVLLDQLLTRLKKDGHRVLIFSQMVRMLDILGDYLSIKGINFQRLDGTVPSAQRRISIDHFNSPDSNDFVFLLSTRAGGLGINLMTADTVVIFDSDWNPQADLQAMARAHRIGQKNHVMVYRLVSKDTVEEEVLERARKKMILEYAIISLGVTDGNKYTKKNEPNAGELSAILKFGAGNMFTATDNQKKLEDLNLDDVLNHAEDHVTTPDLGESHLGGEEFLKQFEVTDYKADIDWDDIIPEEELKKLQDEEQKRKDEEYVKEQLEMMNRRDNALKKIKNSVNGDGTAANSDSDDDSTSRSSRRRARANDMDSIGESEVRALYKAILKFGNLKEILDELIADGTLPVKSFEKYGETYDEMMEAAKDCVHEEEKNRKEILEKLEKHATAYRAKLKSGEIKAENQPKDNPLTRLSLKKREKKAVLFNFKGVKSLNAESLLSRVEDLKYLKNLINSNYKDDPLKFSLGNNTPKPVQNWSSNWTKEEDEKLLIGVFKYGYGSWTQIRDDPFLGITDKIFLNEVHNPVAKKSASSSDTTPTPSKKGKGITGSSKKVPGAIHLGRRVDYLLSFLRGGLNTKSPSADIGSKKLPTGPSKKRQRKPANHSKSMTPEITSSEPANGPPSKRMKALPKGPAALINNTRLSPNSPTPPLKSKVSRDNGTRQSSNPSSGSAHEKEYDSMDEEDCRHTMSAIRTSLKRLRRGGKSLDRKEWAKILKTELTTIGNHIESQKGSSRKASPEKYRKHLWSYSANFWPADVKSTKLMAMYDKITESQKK
Sequence of Sialic acid-binding Ig-like lectin 9 (Homo sapiens) (Q9Y336 whole entry): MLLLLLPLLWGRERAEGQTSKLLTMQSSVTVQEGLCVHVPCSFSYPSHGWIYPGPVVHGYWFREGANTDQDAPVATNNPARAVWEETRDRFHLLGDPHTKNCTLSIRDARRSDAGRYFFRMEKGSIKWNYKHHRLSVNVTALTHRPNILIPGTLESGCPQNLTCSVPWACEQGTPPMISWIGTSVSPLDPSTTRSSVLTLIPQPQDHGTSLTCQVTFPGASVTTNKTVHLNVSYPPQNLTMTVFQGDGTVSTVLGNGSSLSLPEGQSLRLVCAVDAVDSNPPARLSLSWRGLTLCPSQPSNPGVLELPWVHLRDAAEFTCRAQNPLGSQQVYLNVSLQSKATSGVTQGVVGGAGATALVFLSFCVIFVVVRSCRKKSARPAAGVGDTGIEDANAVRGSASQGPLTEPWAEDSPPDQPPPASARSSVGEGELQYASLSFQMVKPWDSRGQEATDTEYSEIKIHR

As to `CC(C)N(C)S(=O)(=O)c1ccc2c(c1)CCN(C(=O)c1ccccn1)C2`, the Percent Effect in test [1] is -446%.

In the case of `Cc1ncc(-c2ccnc(N3CCCCC3)n2)c(=O)[nH]1`, the Percent Effect in test [2] is -0.483%; in test [3], 8%; in test [4], 1.07%; with Trypanosoma cruzi it was -8.84%; in test [5], -0.887%; in test [6] it was 9.07%. Besides, the Percent Effect in the test filed under Homo sapiens was 21.2%; in test [7], 0.526%; in [8] it was 5.13%; in [9], -11.6%.

On to `CC(C)(C)c1n[nH]c(C2CN(C(=O)c3ccsc3)CCO2)n1` (stereo not drawn), for which the Percent Effect in test [2] was -1.88%; in [3], 7.69%; in [4] it was 5.72%; in the test on Trypanosoma cruzi, 0.657%; in test [5] it was 0.82%; in test [6], 3.33%. Moreover, the Percent Effect was -15.3% in the test filed under Homo sapiens, 2.39% in test [7], 13.2% in test [8] and 2.07% in [9].

Turning to `Nc1nccc(-c2c[nH]nc2C2CCCCC2)n1`, the Percent Effect in test [2] was 1.44%; in test [3], 10.7%; in [4], -1.99%; in the test on Trypanosoma cruzi, -6.83%; in test [5], 3.1%; in [6], 17.9%. In addition, the Percent Effect in the test listed under Homo sapiens is 99.6%; in [7], 1.58%; in [8] it was 0%; in [9], -6.8%.

With `O=c1[nH][nH]cc1-c1ccnc(NCCN2CCCC2)n1`, the Percent Effect was 3.78% in [2]; 10.7% in [3]; -2.82% in test [4]; -4.82% with Trypanosoma cruzi; -8.87% in [5]; 7.38% in [6]. Further, the Percent Effect in the test listed under Homo sapiens was 13.2%; in [7], -4.74%; in test [8] it was -5.13%; in test [9], -14.5%.

As to `CCCn1ncc2c(C(=O)Nc3cnn(CC)c3C)cc(C3CC3)nc21`, the Percent Effect is 1.41% in [2]; 12% in test [3]; -1.57% in test [4]; 2.76% with Trypanosoma cruzi; 3.98% in test [5]; 17.4% in test [6]. Besides, the Percent Effect in the test filed under Homo sapiens was 2.46%; in test [7] it was 2.12%; in test [8] it was 12.5%; in test [9] it was -24.6%.

For `O=C(c1ccccn1)N1Cc2nccn2CC(CN2CCOCC2)C1` (stereo not drawn), the Percent Effect in test [2] was -4.41%; in test [3], 9.09%; in test [4], -2.41%; in the test on Trypanosoma cruzi, -2.63%; in [5], 5.67%; in test [6] it was 8.56%. Moreover, the Percent Effect in the test filed under Homo sapiens is 4.82%; in test [7] it was 12.1%; in [8], 15.4%; in test [9], 1.74%.

Turning to `Cn1nc2c(cc1=O)CN(Cc1nnc(-c3ccco3)o1)CC2`, the Percent Effect in test [2] is -3.79%; in test [3], 17.9%; in [4] it was -11.1%; in the test with Trypanosoma cruzi it was 4.6%; in test [5], 1.23%; in test [6], 13.2%. The Percent Effect in the test filed under Homo sapiens came to 7.66%; in test [7], 4.31%; in [8] it was 22.9%; in [9] it was 17.4%.

In the case of `CN(Cc1ccccc1)CC(O)Cn1cnc2c(cnn2C)c1=O` (stereo not drawn), the Percent Effect is -1.52% in [2]; 17.9% in [3]; -4.11% in [4]; 4.79% in the test on Trypanosoma cruzi; 2.46% in test [5]; 10.5% in test [6]. Further, the Percent Effect in the test filed under Homo sapiens was -1.98%; in [7] it was 7.18%; in [8], 22.9%; in test [9] it was -3.86%.

Consider `Cn1cc(NC(=O)N2CCC(CN3CCCC3)CC2)ccc1=O`, for which the Percent Effect in test [2] is -0.732%; in [3], 7.69%; in test [4] it was 7.22%; in the test on Trypanosoma cruzi, -1.78%; in test [5], 11.1%; in [6], 1.79%. Moreover, the Percent Effect in the test filed under Homo sapiens was 14.5%; in [7], 3.35%; in test [8], 6.02%; in test [9] it was 0.924%.

As to `Cn1ccc(C(=O)N2CCCC2c2cc(CCO)[nH]n2)n1` (stereo not drawn), the Percent Effect in [1] was determined as 21.2%.

Take `CCc1sc(-c2nnc(CNCCn3cc(C)cn3)o2)cc1C`: the Percent Effect in test [2] was -2.72%; in test [3] it was 5.2%; in [4], 8.91%; in the test with Trypanosoma cruzi, -6.34%; in test [5], 4.71%; in [6] it was 1.93%. Also, the Percent Effect in the test listed under Homo sapiens is 10.2%; in test [7], 4.9%; in [8], 7.06%; in test [9], -8.57%.

As to `O=C(CN1CC(c2nc(C3CC3)no2)C1)NCc1ccc(F)cc1`, the Percent Effect in [1] worked out at 3.03%.

Consider `COCc1c(C(=O)NC2CCCC2)nnn1-c1ccc(C)cc1`, for which the Percent Effect in test [2] is 106%; in [3], 9.33%; in [4] it was -6.27%; in the test with Trypanosoma cruzi, -2.37%; in [5], 0.443%; in [6], 8.54%. Besides, the Percent Effect is 14.6% in the test listed under Homo sapiens, -2.12% in [7], 7.5% in test [8] and -17.9% in test [9].

Values taken from ChEMBL document CHEMBL3988442, “University of Dundee, Small-Polar-MMV Screening Library” (2021).
